Measurements: PubChem BioAssay
The source made the active and inactive calls. Unless noted, how the calls were made is not given here.

How the values were obtained:
[1] = resazurin metabolic signal in HepG2 cells – cell-based, resazurin fluorescence, 24 h, PK04 Diversity Set, profiling panel (AID 1172); details: HepG2 viability, higher = more signal; further: test concentration not given here
[2] = budding yeast growth changes without added modifier – OD600, strain BY4716, 24 h, basal condition, primary screen (AID 1173); details: S. cerevisiae BY4716 growth, OD600, 24 h; higher = more signal, called active from +8 up or from −8 down
[3] = viability profiling in MM1S myeloma cells – cell-based, resazurin fluorescence, basal, 24 h, PK04 Diversity Set, profiling panel (AID 1174); details: higher = more signal, called active from +8 up or from −8 down;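 further: MM1S multiple myeloma cell line; test concentration not given here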
[4] = target: Dihydroorotate dehydrogenase (quinone), mitochondrial (Plasmodium falciparum (isolate 3D7)) (UniProt Q08210); assay: inhibition of P. falciparum DHODH – biochemical, C-terminal His tag, absorbance 600 nm, primary screen (AID 1175); details: PfDHODH enzyme, DCIP absorbance 600 nm; higher = more signal, called active from +8 up or from −8 down;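 further: recombinant parasite enzyme with a five histidine tag at its C terminus; test concentration not given here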
[5] = inhibition of PAO1 biofilm formation – strain PAO1, LB-PBS medium, absorbance 600 nm, primary screen (AID 1176); further: test concentration not given here; details: P. aeruginosa PAO1 growth/biofilm, A600, 12 h; higher = more signal
[6] = growth modulation of vineyard yeast isolate – strain RM11-1a, OD600, basal, 24 h, primary screen (AID 1177);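 further: cultures grown under basal conditions with no added stressor; test concentration not given here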; details: S. cerevisiae RM11-1a growth, OD600, 24 h; higher = more signal, called active from +8 up or from −8 down
[7] = growth of efflux-deficient E. coli DRC39 – strain DRC39, OD650, 24 h, E. coli filamentation inducers, primary screen (AID 1178);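 further: growth measured as culture turbidity by optical density at 650 nm; test concentration not given here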; details: E. coli DRC39 acrAB, higher = more signal, called active from +8 up or from −8 down
[8] = growth of efflux-deficient E. coli DRC39 – strain DRC39, OD650, 48 h, E. coli filamentation inducers, primary screen (AID 1179);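 further: screen aims at cell division blockers that make cells filament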; details: E. coli DRC39 delta-acrAB growth, higher = more signal, called active from +8 up or from −8 down
[9] = viability profiling in RPMI8226 myeloma cells – cell-based, resazurin fluorescence, basal, 24 h, PK04 Diversity Set, profiling panel (AID 1180); details: higher = more signal;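 further: RPMI8826 multiple myeloma cell line at 5000 cells per well; test concentration not given here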
[10] = target: E3 ubiquitin-protein ligase XIAP (Homo sapiens) (UniProt P98170); assay: small molecules binding XIAP protein – biophysical, small-molecule microarray, fluorescence 635 nm, primary screen (AID 1181); details: higher = more signal;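 further: score merges 667 nm emission and signal to noise over triplicate slides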
E3 ubiquitin-protein ligase XIAP (Homo sapiens), sequence (P98170 whole entry, looked up): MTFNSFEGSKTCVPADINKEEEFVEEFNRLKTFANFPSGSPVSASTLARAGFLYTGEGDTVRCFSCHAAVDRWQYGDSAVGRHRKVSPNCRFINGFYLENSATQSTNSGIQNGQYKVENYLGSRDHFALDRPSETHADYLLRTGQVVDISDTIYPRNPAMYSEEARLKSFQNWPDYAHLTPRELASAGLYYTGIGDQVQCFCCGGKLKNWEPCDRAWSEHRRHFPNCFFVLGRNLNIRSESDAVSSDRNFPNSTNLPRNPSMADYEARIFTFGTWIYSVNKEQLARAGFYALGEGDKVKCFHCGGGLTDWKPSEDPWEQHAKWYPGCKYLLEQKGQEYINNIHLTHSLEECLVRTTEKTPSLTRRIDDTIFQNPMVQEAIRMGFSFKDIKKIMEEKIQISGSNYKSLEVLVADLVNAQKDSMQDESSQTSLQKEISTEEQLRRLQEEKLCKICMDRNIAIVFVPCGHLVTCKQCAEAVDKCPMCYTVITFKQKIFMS

Dihydroorotate dehydrogenase (quinone), mitochondrial (Plasmodium falciparum (isolate 3D7)), sequence (Q08210 whole entry, looked up): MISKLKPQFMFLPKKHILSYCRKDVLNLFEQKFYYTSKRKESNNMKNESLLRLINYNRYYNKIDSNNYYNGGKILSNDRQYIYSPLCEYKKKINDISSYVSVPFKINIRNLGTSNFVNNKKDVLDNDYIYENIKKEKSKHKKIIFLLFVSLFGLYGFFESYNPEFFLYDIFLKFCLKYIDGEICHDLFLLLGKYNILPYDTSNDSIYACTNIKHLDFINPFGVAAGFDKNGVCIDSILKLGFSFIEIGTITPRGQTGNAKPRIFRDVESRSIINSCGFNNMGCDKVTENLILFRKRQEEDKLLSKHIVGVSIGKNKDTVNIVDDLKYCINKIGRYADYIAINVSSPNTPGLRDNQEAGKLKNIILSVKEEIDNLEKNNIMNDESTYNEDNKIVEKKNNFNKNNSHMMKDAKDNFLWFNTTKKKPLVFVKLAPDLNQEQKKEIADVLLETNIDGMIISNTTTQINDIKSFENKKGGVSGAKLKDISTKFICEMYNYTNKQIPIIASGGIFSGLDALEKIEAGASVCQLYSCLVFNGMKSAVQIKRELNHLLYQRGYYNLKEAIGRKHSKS

| Compound | z-score [1] | z-score [2] | z-score [3] | composite z-score [4] | z-score [5] | z-score [6] | z-score [7] | z-score [8] | z-score [9] | composite z-score [10] |
| --- | --- | --- | --- | --- | --- | --- | --- | --- | --- | --- |
| C#C[C@@H](CC)O[Si](C#CCCCC#N)(C(C)C)C(C)C | -0.276 | -17.4 (active) | -0.651 (inactive) | -1.06 (inactive) | 0.113 (inactive) | -2.5 (inactive) | 0.0725 (inactive) | 0.173 (inactive) | -0.221 | -0.142 |
| O=c1cccc(-c2ccc(F)cc2)o1 | 0.0278 | -0.576 (inactive) | 0.306 (inactive) | -0.555 (inactive) | -0.088 (inactive) | 0.18 (inactive) | -0.561 (inactive) | -0.165 (inactive) | -0.739 | -0.167 |
| COCCOC(=O)N1C(=O)[C@@]2(c3cc(C#CCNC(N)=O)ccc31)[C@H](c1ccc(OCCO)cc1)N1[C@H](c3ccccc3)[C@H](c3ccccc3)OC(=O)[C@H]1[C@@H]2C(N)=O | -0.373 | 1.19 (inactive) | 0.421 (inactive) | -0.0174 (inactive) | 0.858 (inactive) | 2.4 (inactive) | 0.146 (inactive) | 0.384 (inactive) | 0.637 | -0.0414 |
| CCOC(=O)C[C@H]1[C@H](OC(=O)c2ccccc2-c2ccccc2)[C@@H](NC(=O)c2ccccc2)c2cc(OCCCO)ccc2N1C(=O)c1ccccc1 | -0.632 | 0.474 (inactive) | -0.287 (inactive) | 0.374 (inactive) | -0.0582 (inactive) | 0.383 (inactive) | -0.536 (inactive) | -0.508 (inactive) | -0.0741 | 0.0871 |
| NC(=O)NCC#Cc1ccc2c(c1)[C@]1(C(=O)N2)[C@H](C(=O)N2CCN(c3ncccn3)CC2)[C@H]2C(=O)O[C@H](c3ccccc3)[C@H](c3ccccc3)N2[C@@H]1c1ccc(OCCO)cc1 | 0.906 | 2.6 (inactive) | 0.0294 (inactive) | -0.238 (inactive) | 1.91 (inactive) | 3.91 (inactive) | 0.436 (inactive) | -0.114 (inactive) | 0.0901 | -0.202 |
| COC(=O)C1N=C(c2ccc(OCCCO)cc2)N(c2ccccc2)O1 (stereo not given) | 0.863 | -1.41 (inactive) | -0.279 (inactive) | -1.24 (inactive) | -1.1 (inactive) | 0.061 (inactive) | 0.642 (inactive) | -0.0518 (inactive) | 1.22 | -0.0118 |
| C=CCC(OC(C)=O)[C@@H]1[C@@H](N(Cc2cc3ccccc3o2)C(=O)c2ccc(-c3ccccc3)cc2)c2cc(OCCCO)ccc2N1C(=O)Cc1ccc(OC)cc1 (stereo not given in full) | -0.716 | 1.4 (inactive) | -0.133 (inactive) | 0.0211 (inactive) | 0.0672 (inactive) | 0.708 (inactive) | -0.384 (inactive) | -0.541 (inactive) | -0.209 | -0.0414 |
| COc1ccc([Si](C)(C)[C@H]2[C@H](CCO)O[C@@]3(C(=O)N(Cc4ccc(N5C(=O)c6ccccc6Oc6ccccc65)cc4)c4ccccc43)[C@@H]2C)cc1 | -1.49 | 0.884 (inactive) | -3.52 (inactive) | 0.198 (inactive) | 2.72 (inactive) | 4.11 (inactive) | 1.78 (inactive) | 0.987 (inactive) | -3.67 | -0.115 |
| C=CCNC(=O)[C@H]1[C@@H]2C(=O)O[C@@H](c3ccccc3)[C@@H](c3ccccc3)N2[C@@H](c2ccc(O)cc2)[C@]12C(=O)N(C(=O)OCCOC)c1ccc(C#CCC(C(=O)OC)C(=O)OC)cc12 | 0.238 | 1.34 (inactive) | -1.25 (inactive) | 0.638 (inactive) | 2.17 (inactive) | 2.19 (inactive) | 0.216 (inactive) | 0.136 (inactive) | -4.72 | -0.0251 |
| CCOC(=O)C=Cc1ccccc1O | -0.193 | -9.29 (active) | -0.056 (inactive) | -0.576 (inactive) | 0.0236 (inactive) | -8.46 (active) | -0.0367 (inactive) | -0.276 (inactive) | -0.234 | 0.125 |
| NC(=O)[C@H]1[C@@H]2C(=O)O[C@@H](c3ccccc3)[C@@H](c3ccccc3)N2[C@@H](c2ccc(O)cc2)[C@]12C(=O)Nc1ccc(C#CC3=CCCCC3)cc12 | -0.111 | 0.137 (inactive) | -2.5 (inactive) | -0.146 (inactive) | -0.144 (inactive) | 1.76 (inactive) | -0.466 (inactive) | -0.51 (inactive) | -4.76 | -0.0773 |
| COCC(=C=CC[C@@H](O)c1ccc(OCCO)cc1)CCO | 1.37 | -0.896 (inactive) | 1.1 (inactive) | -0.789 (inactive) | 0.424 (inactive) | 0.453 (inactive) | 1.41 (inactive) | 1.23 (inactive) | 2.08 | -0.0949 |
| C=C(COC)/C(=C/C[C@@H](OC(C)=O)c1ccc(CO)o1)c1cc(C(=O)OC)ccc1OC | -0.0453 | 0.196 (inactive) | -0.216 (inactive) | -0.0894 (inactive) | 0.637 (inactive) | 0.317 (inactive) | 0.65 (inactive) | 0.638 (inactive) | 0.205 | -0.173 |
| CC(C)CCC[C@@H](C)[C@H]1CC[C@@]2(C)C3=C(CC[C@]12C)[C@@]1(C)CC[C@H](OC(=O)c2ccccc2)C(C)(C)C1CC3 (stereo not given in full) | 0.533 | 0.436 (inactive) | 0.351 (inactive) | -1.48 (inactive) | 0.968 (inactive) | -1.61 (inactive) | 1.94 (inactive) | 1.57 (inactive) | 0.56 | -0.248 |
| O=C1C[C@@](C(=O)NCc2ccccc2)(c2ccc([N+](=O)[O-])cc2)[C@@H](c2ccc(CO)cc2I)N1CC12CC3CC(CC(C3)C1)C2 | -1.28 | -0.787 (inactive) | -1.73 (inactive) | -0.0036 (inactive) | 0.593 (inactive) | -0.229 (inactive) | 0.0207 (inactive) | 0.348 (inactive) | -2.62 | -0.227 |
| COCCOC(=O)N1C(=O)[C@@]2(c3ccccc31)[C@H](c1ccccc1OCCO)N1[C@H](c3ccccc3)[C@H](c3ccccc3)OC(=O)[C@H]1[C@@H]2C(N)=O | -0.704 | 1.82 (inactive) | -2.78 (inactive) | 0.565 (inactive) | 2.07 (inactive) | 1.98 (inactive) | 0.322 (inactive) | -0.528 (inactive) | -4.57 | -0.288 |
| Cc1ccc(S[C@]2(C(=O)NC(C)C)CC(=O)N(C(C)C)[C@@H]2c2ccc(CO)cc2I)cc1 | 0.197 | -2.15 (inactive) | -0.463 (inactive) | 0.0738 (inactive) | 0.444 (inactive) | -0.471 (inactive) | 0.882 (inactive) | -0.0992 (inactive) | -1.72 | 0.158 |
| Cc1ccccc1C(O)C1C=CC2C(=O)N(c3ccccc3)C(=O)C2N1Nc1ccc([N+](=O)[O-])cc1 (stereo not given) | -0.368 | -0.14 (inactive) | -0.327 (inactive) | 0.718 (inactive) | 1.29 (inactive) | -0.0035 (inactive) | -0.328 (inactive) | -0.316 (inactive) | -0.0045 | 0.167 |
| CO[C@H]1O[C@H](CO)[C@@H](OC(=O)c2ccc(Br)cc2)[C@@H]2OC(=O)[C@H](Cc3ccccc3)C/C=C/C[C@@H](Cc3ccccc3)C(=O)O[C@@H]12 | 0.722 | -2.04 (inactive) | -1.33 (inactive) | -0.854 (inactive) | -0.124 (inactive) | -1.42 (inactive) | 1.74 (inactive) | 2.16 (inactive) | 0.425 | 0.154 |
| O=C1O[C@H](c2ccccc2)[C@H](c2ccccc2)N2[C@H]1[C@@H](C(=O)N1CCCCCCC1)[C@]1(C(=O)Nc3ccc(C#CC4(O)CCCCCC4)cc31)[C@H]2c1ccc(O)cc1 | 0.114 | -0.101 (inactive) | -0.5 (inactive) | 0.0579 (inactive) | 0.875 (inactive) | 0.74 (inactive) | 0.799 (inactive) | 0.163 (inactive) | 0.295 | 0.322 |
| COCCOC(=O)N1C(=O)[C@@]2(c3cc(C#CCC(C(=O)OC)C(=O)OC)ccc31)[C@H](C(=O)NC[C@H](O)c1ccccc1)[C@H]1C(=O)O[C@H](c3ccccc3)[C@H](c3ccccc3)N1[C@@H]2c1ccc(OCCO)cc1 | -0.685 | 2.05 (inactive) | -0.0535 (inactive) | -0.429 (inactive) | 3.49 (inactive) | 3.11 (inactive) | 0.629 (inactive) | 0.453 (inactive) | -0.291 | 0.0806 |
| CC(C)c1ccc(NN2C(C(O)Cc3ccccc3)C=CC3C(=O)N(c4ccccc4)C(=O)C32)cc1 (stereo not given) | -1.93 | -1.02 (inactive) | -1 (inactive) | -0.335 (inactive) | 0.683 (inactive) | 0.269 (inactive) | -1.12 (inactive) | -1.07 (inactive) | -0.807 | 0.0989 |
| COc1ccc(C#Cc2ccc3c(c2)[C@]2(C(=O)N3)[C@H](c3ccc(OCCO)cc3)N3[C@H](c4ccccc4)[C@H](c4ccccc4)OC(=O)[C@H]3[C@@H]2C(=O)N2CCc3cc(OC)c(OC)cc3C2)cc1 | 0.36 | 2.06 (inactive) | -0.224 (inactive) | -1.84 (inactive) | 2.68 (inactive) | 2.33 (inactive) | -0.479 (inactive) | -0.324 (inactive) | 0.0844 | 0.107 |
| COC(=O)C(CC#Cc1ccc2c(c1)[C@]1(C(=O)N2)[C@H](C(=O)Nc2nc3ccccc3s2)[C@H]2C(=O)O[C@H](c3ccccc3)[C@H](c3ccccc3)N2[C@@H]1c1ccc(OCCO)cc1)C(=O)OC | 0.885 | -0.0399 (inactive) | 0.973 (inactive) | -3.07 (inactive) | 3.52 (inactive) | -0.367 (inactive) | 0.776 (inactive) | 1.42 (inactive) | -2.38 | -0.0391 |
| COc1cc(NN2C(C(O)c3cc(OC)c(OC)c(OC)c3)C=CC3C(=O)N(c4ccccc4)C(=O)C32)cc(OC)c1OC (stereo not given) | -1.95 | 0.585 (inactive) | -1.19 (inactive) | -1.42 (inactive) | 0.366 (inactive) | -0.147 (inactive) | -0.585 (inactive) | -0.511 (inactive) | -1.71 | 0.074 |
